# Results from the supplement of paper PMC9135407.
# Where “and” joins values, the source holds several entries; their conditions need not be identical. Equal entries are not always repeated. Structures can show the parent of a compound that is named as a salt. Screen size: about 5,800 compounds; about 620 (11%) showed activity. This excerpt belongs to a sample that is enriched for actives. A number with no mark means an inactive call.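 Rule for the calls: active = score above a cut-off or among the top three wells of a plate; in these data no inactive exceeds 0.85.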
# Tested on: primary human hepatic stellate cells (donor 1)
# Test: scaled lipid accumulation score (0 = DMSO-like, 1 = nortriptyline-like); higher = stronger HSC inactivation (lipid re-accumulation), active = hit call of the paper
# Settings: 48 h
# Method: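 Primary lipid accumulation screen in primary human hepatic stellate cell myofibroblasts (donor 1, passage 8) in 384-well plates. 100 nL of library compound was pin-transferred into 30 µL medium in duplicate, and cells were treated for 48 h. The 'Scaled' score combines distance from plate baseline, toxicity and reproducibility penalties, and is normalised to nortriptyline (positive) and DMSO (negative) controls on each plate. A hit is defined as scaled >0.85 or among the top 3 wells per plate.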
# [1] = library stock concentration: 10 mM
# [2] = library stock concentration: 3.33 mM
# [3] = library stock concentration: 1 mM
# [4] = library stock concentration: 2 mM
smiles,measurement,setting,value
"Cc1c(C)c2c(c(C)c1O)CC[C@@](C)(CCC[C@H](C)CCC[C@H](C)CCCC(C)C)O2 (racemic) [Tocopherol (R,S)]",scaled lipid accumulation score,,≤ 0
CN1CCN(c2c(F)cc3c(=O)c(C(=O)O)cn(CCF)c3c2F)CC1 [Fleroxacin],scaled lipid accumulation score,library stock concentration: 5.4 mM,≤ 0
CCCCCC(=O)/C=C/C=C\C/C=C\C/C=C\CCCC(=O)O [15-Ketoicosatetraenoic acid],scaled lipid accumulation score,library stock concentration: 100 uM,≤ -0.021
COc1ccc(CNC(=O)Nc2ncc([N+](=O)[O-])s2)cc1 [listing 1 of 2 here],scaled lipid accumulation score,[1],0.864 (active)
CC(=O)Nc1ncc([N+](=O)[O-])s1,scaled lipid accumulation score,[1],≤ 0
COc1ccc(CNC(=O)Nc2ncc([N+](=O)[O-])s2)cc1 [GSK-3b Inhibitor VIII],scaled lipid accumulation score,[2],≤ 0
COc1ccc(CNC(=O)Nc2ncc([N+](=O)[O-])s2)cc1 [listing 2 of 2 here],scaled lipid accumulation score,[2],0.006
CC(=O)Nc1ncc([N+](=O)[O-])s1 [Nithiamide],scaled lipid accumulation score,[2],≤ 0
same,scaled lipid accumulation score,[1],≤ -0.001
O=C(c1ccccc1)c1ccc(N2CCOCC2)cc1O [DNA-PK Inhibitor V],scaled lipid accumulation score,[2],≤ 0
"CCCCC(C)(C)[C@H](O)/C=C/[C@H]1C(=O)C[C@H](O)[C@@H]1C/C=C\CCCC(=O)O [16,16-dimethyl Prostaglandin D2]",scaled lipid accumulation score,[3],≤ 0
O=C1NC(=O)[C@@H](c2cn3c4c(cccc24)CCC3)[C@@H]1c1c[nH]c2ccccc12 [Tivantinib],scaled lipid accumulation score,library stock concentration: 80 uM,≤ -0.009
same,scaled lipid accumulation score,library stock concentration: 400 uM,0.071
same,scaled lipid accumulation score,[4],≤ -0.009
same,scaled lipid accumulation score,[1],0.169
"CCCCCC(=O)CC[C@H]1C(=O)C[C@H](O)[C@@H]1C/C=C\CCCC(=O)O [13,14-dihydro-15-keto Prostaglandin D2]",scaled lipid accumulation score,[3],≤ 0
C=CC(=O)Nc1cc(Nc2nccc(-c3cn(C)c4ccccc34)n2)c(OC)cc1N(C)CCN(C)C [listing 1 of 3 here],scaled lipid accumulation score,[4],1.01 (active)
C=CC(=O)Nc1cccc(Nc2nc(Nc3ccc(N4CCN(C(C)=O)CC4)cc3OC)ncc2C(F)(F)F)c1,scaled lipid accumulation score,[2],≤ -0.009
same,scaled lipid accumulation score,[1],0.063
COc1cc(N2CCN(C)CC2)ccc1Nc1nccc(-c2cn(C)c3cnccc23)n1,scaled lipid accumulation score,[2],≤ -0.009
same,scaled lipid accumulation score,[1],0.446
C=CC(=O)Nc1cccc(Nc2nc(Nc3ccc(NC4CN(CCF)C4)cc3OC)ncc2C(F)(F)F)c1,scaled lipid accumulation score,[2],≤ -0.009
same,scaled lipid accumulation score,[1],0.811
C=CC(=O)Nc1cc(Nc2nccc(-c3cn(C)c4ccccc34)n2)c(OC)cc1N(C)CCN(C)C [listing 2 of 3 here],scaled lipid accumulation score,[1],≤ 0
C=CC(=O)Nc1cc(Nc2nccc(-c3cn(C)c4ccccc34)n2)c(OC)cc1N(C)CCN(C)C [listing 3 of 3 here],scaled lipid accumulation score,[2],0.983 (active)
"CCN1CCCC1CNC(=O)c1cc(S(N)(=O)=O)ccc1OC (single isomer, unassigned; (-)) [(-)-Sulpiride]",scaled lipid accumulation score,[1],≤ 0
O=C1CCc2c(ccc3ccccc23)O1 [Splitomicin],scaled lipid accumulation score,[1],≤ -0.006
CCCCC[C@@H](O)/C=C/[C@@H]1[C@H](C/C=C\CCCC(=O)O)[C@@H](O)C[C@H]1O [8-iso-15(R)-Prostaglandin F2.alpha.],scaled lipid accumulation score,[3],≤ 0
CCCCC[C@H](O)/C=C/[C@@H]1[C@@H](C/C=C\CCCC(=O)NC(CO)CO)[C@@H](O)C[C@H]1O [Prostaglandin F2.alpha. serinol amide],scaled lipid accumulation score,[3],≤ 0
Nc1ncnc2c1c(I)cn2[C@@H]1O[C@H](CO)[C@@H](O)[C@H]1O [5-Iodotubercidin],scaled lipid accumulation score,[2],≤ 0
CCCCC[C@H](O)/C=C/[C@H]1C=CC(=O)[C@@H]1C/C=C\CCCC(=O)O [Prostaglandin A2],scaled lipid accumulation score,[3],≤ 0 and ≤ -0.021
CC(=O)O.N=C(N)N/N=C/c1c(Cl)cccc1Cl [Guanabenz acetate],scaled lipid accumulation score,[1],0.999 (active)
N=C(N)N/N=C/c1c(Cl)cccc1Cl [Guanabenz Acetate],scaled lipid accumulation score,[2],≤ 0
same,scaled lipid accumulation score,[1],0.578
N=C(N)NC(=O)Cc1c(Cl)cccc1Cl [Guanfacine HCl],scaled lipid accumulation score,library stock concentration: 7.1 mM,≤ -0.006
N=C(N)NC(=O)Cc1c(Cl)cccc1Cl [Guanfacine hydrochloride],scaled lipid accumulation score,,≤ 0
same,scaled lipid accumulation score,[1],0.148 and 0.048
N=C(N)N/N=C/c1c(Cl)cccc1Cl [Guanabenz acetate],scaled lipid accumulation score,,0.45
same,scaled lipid accumulation score,library stock concentration: 6.9 mM,0.304
same,scaled lipid accumulation score,library stock concentration: 8.7 mM,0.227
same,scaled lipid accumulation score,[1],0.426 and 0.365
"CCCCCC#CCC#CCC#CCC#CCCCC(=O)O [5,8,11,14-Eicosatetraynoic acid]",scaled lipid accumulation score,[3],≤ -0.021
CCCCCCCCCCCCCCCC(=O)N[C@H]1CCOC1=O [N-hexadecanoyl-L-Homoserine lactone],scaled lipid accumulation score,[3],≤ 0
CN(C)CCC=C1c2ccccc2C=Cc2ccccc21.Cl [Cyclobenzaprine HCl],scaled lipid accumulation score,[2],0.507 (active)
C(=C/CCN(C)C)(/c1c2cccc1)\c3c(cccc3)C=C2.Cl [Cyclobenzaprine hydrochloride],scaled lipid accumulation score,[1],0.991 (active)
CN(C)CCC=C1c2ccccc2C=Cc2ccccc21 [Cyclobenzaprine HCl],scaled lipid accumulation score,[1],0.745
CN(C)CCC=C1c2ccccc2C=Cc2ccccc21 [Cyclobenzaprine hydrochloride],scaled lipid accumulation score,library stock concentration: 6.4 mM,0.579
same,scaled lipid accumulation score,[1],0.568
C(/c1c2cccc1)(=C/CCN(C)C)\c3c(cccc3)C=C2.Cl [Cyclobenzaprine hydrochloride],scaled lipid accumulation score,,0.86 (active)
CC(C(=O)O)c1ccc(CC2CCCC2=O)cc1 (configuration not stated) [loxoprofen],scaled lipid accumulation score,[1],0.127
CC(C(=O)O)c1ccc(CC2CCCC2=O)cc1 (configuration not stated),scaled lipid accumulation score,[1],≤ 0
C=C1CC[C@H](O)C/C1=C/C=C1\CCC[C@]2(C)[C@@H]([C@H](C)CCCC(C)(C)O)CC[C@@H]12 [Calcifediol],scaled lipid accumulation score,[2],≤ 0
same,scaled lipid accumulation score,library stock concentration: 5 mM,0.042
same,scaled lipid accumulation score,[1],≤ 0
Nc1nc2c(ncn2[C@@H]2O[C@H](CO)[C@@H](O)[C@@H]2O)c(=O)[nH]1 [Ara-G hydrate],scaled lipid accumulation score,[1],≤ 0
Oc1ccc(OC2CCCCO2)cc1 (configuration not stated) [Deoxyarbutin],scaled lipid accumulation score,[2],≤ 0
same,scaled lipid accumulation score,[1],≤ -0.001
